Here are results for 1 sequence from article PMC7862700, “An all-to-all approach to the identification of sequence-specific readers for epigenetic DNA modifications on cytosine”.

Holding throughout (experiment): DAPPL (digital affinity profiling via proximity ligation, sequencing); 10 mM Tris-HCl pH 7.5, 50 mM NaCl, 1 mM DTT, 4% glycerol, room temperature, 30 min; GST-TFs on glutathione beads, 16-mer random dsDNA library, 0.1% formaldehyde crosslink after washing; high values mean tight binding
For one assay, the target named is T1, FEV (Homo sapiens, UniProt Q99581 1-238).
T1 sequence: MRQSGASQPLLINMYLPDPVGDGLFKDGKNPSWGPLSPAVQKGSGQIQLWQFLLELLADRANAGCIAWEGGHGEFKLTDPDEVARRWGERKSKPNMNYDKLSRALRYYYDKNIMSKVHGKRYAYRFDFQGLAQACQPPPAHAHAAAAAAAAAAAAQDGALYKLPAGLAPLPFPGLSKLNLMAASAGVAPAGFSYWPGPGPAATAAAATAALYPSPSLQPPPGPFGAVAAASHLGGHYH
The following applies: protein: recombinant; tags: N-terminal GST; dsDNA, one strand shown. An outline of the steps: (§1)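 Human transcription factors carrying a GST fusion were produced in yeast, bound to glutathione beads, tagged with DNA barcodes and pooled together with a tag-only sample. Each pool was held with 200 nmole of a random double-stranded 16-mer DNA library in Tris/NaCl/DTT/glycerol buffer for 30 min at room temperature, then washed, crosslinked in 0.1% formaldehyde, proximity-ligated with BsaI/T4 ligase (1 h, 37 °C), PCR-amplified and sequenced on an Illumina NextSeq500. Binding signal is the read frequency of each hexamer for a given factor divided by its frequency in the tag-only sample.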

The target of the next assay is ETV5 (Homo sapiens, UniProt P41161 1-510). As to conditions: protein: recombinant; tags: N-terminal GST; dsDNA, one strand shown. In a few lines: as §1
Chain of ETV5 (P41161 whole entry): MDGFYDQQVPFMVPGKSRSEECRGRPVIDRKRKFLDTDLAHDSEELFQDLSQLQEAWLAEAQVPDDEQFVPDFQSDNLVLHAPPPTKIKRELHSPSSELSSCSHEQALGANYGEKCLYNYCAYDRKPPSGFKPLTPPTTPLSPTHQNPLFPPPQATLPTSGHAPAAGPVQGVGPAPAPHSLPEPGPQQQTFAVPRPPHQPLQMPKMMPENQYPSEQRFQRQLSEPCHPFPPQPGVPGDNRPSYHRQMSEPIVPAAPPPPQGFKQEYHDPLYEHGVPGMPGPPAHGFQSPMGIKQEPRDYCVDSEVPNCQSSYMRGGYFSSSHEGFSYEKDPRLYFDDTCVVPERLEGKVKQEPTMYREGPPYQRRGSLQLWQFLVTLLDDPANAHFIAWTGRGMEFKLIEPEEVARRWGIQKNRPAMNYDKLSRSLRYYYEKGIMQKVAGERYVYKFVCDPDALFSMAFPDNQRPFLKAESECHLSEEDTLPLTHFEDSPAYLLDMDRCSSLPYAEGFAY
The next assay concerns the target HSF1 (Homo sapiens, UniProt Q00613 1-529). The following applies: protein: recombinant; tags: N-terminal GST; chain copies: 3; dsDNA, one strand shown. An outline of the steps: as §1
In a further assay the target is T2, SPIC (Homo sapiens, UniProt Q8N5J4 1-248).
T2 sequence: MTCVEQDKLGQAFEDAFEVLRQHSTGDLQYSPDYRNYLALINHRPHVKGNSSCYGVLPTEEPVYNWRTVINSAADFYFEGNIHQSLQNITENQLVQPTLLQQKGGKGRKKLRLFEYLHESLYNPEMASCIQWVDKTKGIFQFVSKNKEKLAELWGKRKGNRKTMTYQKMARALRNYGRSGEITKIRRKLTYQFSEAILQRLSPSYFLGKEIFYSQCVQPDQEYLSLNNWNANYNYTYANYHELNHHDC
As to conditions: protein: recombinant; tags: N-terminal GST; dsDNA, one strand shown. In a few lines:
as §1

Another assay concerns the target ELF4 (Homo sapiens, UniProt Q99607 1-663). The following applies: protein: recombinant; tags: N-terminal GST; dsDNA, one strand shown. In a few lines:
as §1

The next assay concerns the target T3, ELK4 (Homo sapiens, UniProt P28324-2 1-405).
T3 sequence: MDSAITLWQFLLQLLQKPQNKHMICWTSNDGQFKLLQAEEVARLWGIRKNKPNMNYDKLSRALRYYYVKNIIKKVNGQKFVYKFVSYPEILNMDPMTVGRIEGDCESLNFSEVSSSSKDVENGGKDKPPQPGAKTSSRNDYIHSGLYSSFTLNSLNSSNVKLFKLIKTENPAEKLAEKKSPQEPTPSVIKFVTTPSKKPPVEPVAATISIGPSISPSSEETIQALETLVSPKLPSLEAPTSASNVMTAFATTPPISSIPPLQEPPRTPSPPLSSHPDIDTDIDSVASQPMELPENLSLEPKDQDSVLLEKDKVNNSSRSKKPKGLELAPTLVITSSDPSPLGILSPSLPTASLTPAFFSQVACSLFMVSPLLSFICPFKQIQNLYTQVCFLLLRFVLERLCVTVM
The following applies: protein: recombinant; tags: N-terminal GST; dsDNA, one strand shown. In a few lines: as §1

A further assay concerns the target T4, ETV2 (Homo sapiens, UniProt O00321 1-342).
T4 sequence: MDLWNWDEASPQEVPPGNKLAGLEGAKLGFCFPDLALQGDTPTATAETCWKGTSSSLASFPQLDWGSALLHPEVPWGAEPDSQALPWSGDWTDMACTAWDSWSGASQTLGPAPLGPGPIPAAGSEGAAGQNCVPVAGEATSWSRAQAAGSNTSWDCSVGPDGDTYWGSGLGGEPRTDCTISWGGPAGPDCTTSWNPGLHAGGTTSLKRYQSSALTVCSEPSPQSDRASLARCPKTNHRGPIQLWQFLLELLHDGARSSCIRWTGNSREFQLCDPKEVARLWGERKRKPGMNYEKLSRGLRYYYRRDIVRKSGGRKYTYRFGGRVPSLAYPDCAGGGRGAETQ
As to conditions: protein: recombinant; tags: N-terminal GST; dsDNA, one strand shown. An outline of the steps:
as §1

The target of a further assay is T5, ELF3 (Homo sapiens, UniProt P78545 1-371).
T5 sequence: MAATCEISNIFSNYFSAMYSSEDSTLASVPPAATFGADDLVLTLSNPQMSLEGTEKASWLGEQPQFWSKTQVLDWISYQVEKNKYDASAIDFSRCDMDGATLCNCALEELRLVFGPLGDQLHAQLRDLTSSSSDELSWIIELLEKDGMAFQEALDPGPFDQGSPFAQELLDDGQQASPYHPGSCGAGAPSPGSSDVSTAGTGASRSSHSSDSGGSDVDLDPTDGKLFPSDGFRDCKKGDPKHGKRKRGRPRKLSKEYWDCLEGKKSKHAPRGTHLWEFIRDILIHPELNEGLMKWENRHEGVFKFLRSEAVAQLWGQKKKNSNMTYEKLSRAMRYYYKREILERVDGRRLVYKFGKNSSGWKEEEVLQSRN
The following applies: protein: recombinant; tags: N-terminal GST; dsDNA, one strand shown. An outline of the steps:
as §1

The next assay has as its target CRX (Homo sapiens, UniProt O43186 1-299). As to conditions: protein: recombinant; tags: N-terminal GST; dsDNA, one strand shown. An outline of the steps:
as §1

The target of another assay is ETV1 (Homo sapiens, UniProt P50549 1-477). As to conditions: protein: recombinant; tags: N-terminal GST; dsDNA, one strand shown. An outline of the steps: as §1
Chain of ETV1 (P50549 whole entry): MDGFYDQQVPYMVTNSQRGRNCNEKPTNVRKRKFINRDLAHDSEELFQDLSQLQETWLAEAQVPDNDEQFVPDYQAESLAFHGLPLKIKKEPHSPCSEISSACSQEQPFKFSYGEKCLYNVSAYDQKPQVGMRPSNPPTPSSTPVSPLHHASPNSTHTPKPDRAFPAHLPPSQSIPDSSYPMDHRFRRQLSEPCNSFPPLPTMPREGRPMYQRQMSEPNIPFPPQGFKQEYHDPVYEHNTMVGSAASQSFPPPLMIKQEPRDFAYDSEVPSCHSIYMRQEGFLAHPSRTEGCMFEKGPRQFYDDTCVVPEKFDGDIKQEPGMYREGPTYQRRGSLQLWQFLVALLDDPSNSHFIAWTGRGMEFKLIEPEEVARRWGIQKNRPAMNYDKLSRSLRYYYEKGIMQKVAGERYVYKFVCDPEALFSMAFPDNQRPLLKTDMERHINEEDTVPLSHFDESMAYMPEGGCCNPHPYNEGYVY
A further assay addresses T6, ERF (Homo sapiens, UniProt P50548 1-548).
T6 sequence: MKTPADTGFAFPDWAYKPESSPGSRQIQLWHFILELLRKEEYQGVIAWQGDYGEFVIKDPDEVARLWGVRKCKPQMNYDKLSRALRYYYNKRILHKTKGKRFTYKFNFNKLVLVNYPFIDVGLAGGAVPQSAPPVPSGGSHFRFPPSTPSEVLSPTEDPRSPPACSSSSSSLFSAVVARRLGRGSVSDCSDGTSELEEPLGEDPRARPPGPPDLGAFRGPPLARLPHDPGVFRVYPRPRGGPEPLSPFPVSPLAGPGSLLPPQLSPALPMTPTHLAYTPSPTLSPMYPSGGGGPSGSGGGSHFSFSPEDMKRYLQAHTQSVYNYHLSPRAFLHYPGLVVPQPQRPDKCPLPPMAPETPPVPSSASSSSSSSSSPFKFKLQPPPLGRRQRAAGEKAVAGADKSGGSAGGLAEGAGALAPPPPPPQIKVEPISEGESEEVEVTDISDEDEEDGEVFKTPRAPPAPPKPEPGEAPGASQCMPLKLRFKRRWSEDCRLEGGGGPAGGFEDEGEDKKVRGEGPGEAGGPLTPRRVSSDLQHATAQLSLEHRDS
The following applies: protein: recombinant; tags: N-terminal GST; dsDNA, one strand shown. An outline of the steps: as §1

The next assay concerns the target T7, ETV3L (Homo sapiens, UniProt Q6ZN32 1-361).
T7 sequence: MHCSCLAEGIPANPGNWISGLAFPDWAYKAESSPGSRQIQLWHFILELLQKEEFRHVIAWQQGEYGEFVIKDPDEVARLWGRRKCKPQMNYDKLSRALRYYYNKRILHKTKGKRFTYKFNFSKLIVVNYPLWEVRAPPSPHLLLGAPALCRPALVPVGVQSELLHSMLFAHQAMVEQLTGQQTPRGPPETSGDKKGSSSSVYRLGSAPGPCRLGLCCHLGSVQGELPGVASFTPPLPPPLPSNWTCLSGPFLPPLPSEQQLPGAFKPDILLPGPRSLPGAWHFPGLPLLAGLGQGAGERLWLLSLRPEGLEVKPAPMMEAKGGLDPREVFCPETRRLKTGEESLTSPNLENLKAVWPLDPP
The following applies: protein: recombinant; tags: N-terminal GST; dsDNA, one strand shown. An outline of the steps: as §1

Another assay has as its target T8, ETS2 (Homo sapiens, UniProt P15036 1-469).
T8 sequence: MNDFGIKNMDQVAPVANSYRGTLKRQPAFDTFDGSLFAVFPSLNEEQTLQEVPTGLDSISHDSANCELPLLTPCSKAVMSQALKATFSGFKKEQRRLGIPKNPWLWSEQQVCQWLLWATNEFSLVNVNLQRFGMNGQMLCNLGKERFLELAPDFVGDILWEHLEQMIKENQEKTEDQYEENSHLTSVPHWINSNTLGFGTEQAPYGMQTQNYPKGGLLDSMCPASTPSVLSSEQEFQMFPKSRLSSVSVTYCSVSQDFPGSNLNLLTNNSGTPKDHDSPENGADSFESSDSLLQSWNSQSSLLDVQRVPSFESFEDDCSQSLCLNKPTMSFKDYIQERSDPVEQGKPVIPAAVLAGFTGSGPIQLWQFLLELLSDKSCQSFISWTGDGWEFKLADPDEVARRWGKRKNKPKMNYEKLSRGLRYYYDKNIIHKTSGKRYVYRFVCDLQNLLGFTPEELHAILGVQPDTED
The following applies: protein: recombinant; tags: N-terminal GST; dsDNA, one strand shown. In a few lines: as §1

The next assay addresses T9, SPDEF (Homo sapiens, UniProt O95238 1-335).
T9 sequence: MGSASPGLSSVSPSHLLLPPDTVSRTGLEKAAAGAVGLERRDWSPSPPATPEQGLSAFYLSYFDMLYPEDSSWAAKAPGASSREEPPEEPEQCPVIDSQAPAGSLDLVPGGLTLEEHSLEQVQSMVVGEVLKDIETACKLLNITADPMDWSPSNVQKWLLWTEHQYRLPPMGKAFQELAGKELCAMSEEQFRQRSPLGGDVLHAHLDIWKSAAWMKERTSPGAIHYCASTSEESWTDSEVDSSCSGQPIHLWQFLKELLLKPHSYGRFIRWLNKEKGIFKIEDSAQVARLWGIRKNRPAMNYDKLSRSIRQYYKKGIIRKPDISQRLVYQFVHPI
As to conditions: protein: recombinant; tags: N-terminal GST; dsDNA, one strand shown. An outline of the steps:
as §1

The next assay addresses T10, ETV7 (Homo sapiens, UniProt Q9Y603 1-341).
T10 sequence: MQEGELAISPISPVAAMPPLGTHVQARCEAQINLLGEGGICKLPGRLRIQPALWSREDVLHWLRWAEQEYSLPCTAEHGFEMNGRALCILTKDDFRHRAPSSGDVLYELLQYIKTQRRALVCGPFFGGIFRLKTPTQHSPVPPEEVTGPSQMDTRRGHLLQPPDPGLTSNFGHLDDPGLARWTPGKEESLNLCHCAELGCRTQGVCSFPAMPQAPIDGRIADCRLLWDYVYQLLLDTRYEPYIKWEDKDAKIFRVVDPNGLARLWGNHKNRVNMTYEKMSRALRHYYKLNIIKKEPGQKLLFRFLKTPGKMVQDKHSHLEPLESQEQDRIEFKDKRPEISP
As to conditions: protein: recombinant; tags: N-terminal GST; dsDNA, one strand shown. In a few lines: as §1

A further assay has as its target T11, ELF5 (Homo sapiens, UniProt Q9UKW6-2 1-255).
T11 sequence: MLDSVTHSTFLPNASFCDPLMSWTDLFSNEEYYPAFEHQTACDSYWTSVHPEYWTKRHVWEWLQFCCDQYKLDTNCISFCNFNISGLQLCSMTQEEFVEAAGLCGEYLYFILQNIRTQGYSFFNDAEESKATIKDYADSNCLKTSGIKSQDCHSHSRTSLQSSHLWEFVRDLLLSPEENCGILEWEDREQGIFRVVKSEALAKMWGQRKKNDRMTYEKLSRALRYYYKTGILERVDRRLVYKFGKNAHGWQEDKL
As to conditions: protein: recombinant; tags: N-terminal GST; dsDNA, one strand shown. In a few lines:
as §1

A further assay concerns the target T12, ETV3 (Homo sapiens, UniProt P41162-2 1-143).
T12 sequence: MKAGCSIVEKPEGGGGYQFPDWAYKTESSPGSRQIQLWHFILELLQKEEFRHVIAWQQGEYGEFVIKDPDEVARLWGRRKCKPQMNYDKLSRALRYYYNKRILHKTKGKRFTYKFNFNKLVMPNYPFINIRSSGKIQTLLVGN
As to conditions: protein: recombinant; tags: N-terminal GST; dsDNA, one strand shown. An outline of the steps:
as §1

For the next assay, the target named is ETV6 (Homo sapiens, UniProt P41212 1-452). The following applies: protein: recombinant; tags: N-terminal GST; dsDNA, one strand shown. An outline of the steps:
as §1

Chain of CRX (O43186 whole entry): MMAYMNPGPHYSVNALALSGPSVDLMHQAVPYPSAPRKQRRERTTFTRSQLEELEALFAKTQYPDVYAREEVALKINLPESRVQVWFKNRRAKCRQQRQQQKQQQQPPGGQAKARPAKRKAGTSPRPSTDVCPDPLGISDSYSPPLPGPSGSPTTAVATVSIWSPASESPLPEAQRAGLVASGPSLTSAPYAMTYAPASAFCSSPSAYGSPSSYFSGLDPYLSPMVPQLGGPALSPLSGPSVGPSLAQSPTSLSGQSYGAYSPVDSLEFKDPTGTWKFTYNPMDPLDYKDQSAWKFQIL
Chain of ETV6 (P41212 whole entry): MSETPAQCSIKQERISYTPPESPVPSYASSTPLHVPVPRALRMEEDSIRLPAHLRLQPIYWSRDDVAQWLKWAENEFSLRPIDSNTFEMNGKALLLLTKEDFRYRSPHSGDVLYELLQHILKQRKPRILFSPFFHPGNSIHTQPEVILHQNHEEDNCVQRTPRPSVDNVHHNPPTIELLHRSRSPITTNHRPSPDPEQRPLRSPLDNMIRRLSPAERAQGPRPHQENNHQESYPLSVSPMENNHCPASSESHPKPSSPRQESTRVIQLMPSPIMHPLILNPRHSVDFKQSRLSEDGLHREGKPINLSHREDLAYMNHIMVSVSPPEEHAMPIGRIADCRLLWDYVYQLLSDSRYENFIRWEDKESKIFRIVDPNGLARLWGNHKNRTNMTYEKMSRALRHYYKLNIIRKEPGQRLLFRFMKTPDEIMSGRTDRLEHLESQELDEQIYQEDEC
Chain of HSF1 (Q00613 whole entry): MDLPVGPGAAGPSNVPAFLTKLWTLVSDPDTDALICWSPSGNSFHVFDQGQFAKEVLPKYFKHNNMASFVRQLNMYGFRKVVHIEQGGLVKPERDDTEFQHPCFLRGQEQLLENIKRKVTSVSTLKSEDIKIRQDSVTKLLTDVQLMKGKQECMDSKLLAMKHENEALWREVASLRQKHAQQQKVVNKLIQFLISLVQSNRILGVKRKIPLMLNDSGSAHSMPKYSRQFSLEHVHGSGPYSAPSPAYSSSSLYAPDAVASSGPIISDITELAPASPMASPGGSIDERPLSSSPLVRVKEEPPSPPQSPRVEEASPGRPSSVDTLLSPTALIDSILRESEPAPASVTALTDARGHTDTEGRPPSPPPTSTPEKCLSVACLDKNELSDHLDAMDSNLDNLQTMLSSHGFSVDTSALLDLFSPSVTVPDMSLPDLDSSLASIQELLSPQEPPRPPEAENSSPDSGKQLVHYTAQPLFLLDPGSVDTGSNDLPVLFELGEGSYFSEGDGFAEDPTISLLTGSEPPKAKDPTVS
Chain of ELF4 (Q99607 whole entry): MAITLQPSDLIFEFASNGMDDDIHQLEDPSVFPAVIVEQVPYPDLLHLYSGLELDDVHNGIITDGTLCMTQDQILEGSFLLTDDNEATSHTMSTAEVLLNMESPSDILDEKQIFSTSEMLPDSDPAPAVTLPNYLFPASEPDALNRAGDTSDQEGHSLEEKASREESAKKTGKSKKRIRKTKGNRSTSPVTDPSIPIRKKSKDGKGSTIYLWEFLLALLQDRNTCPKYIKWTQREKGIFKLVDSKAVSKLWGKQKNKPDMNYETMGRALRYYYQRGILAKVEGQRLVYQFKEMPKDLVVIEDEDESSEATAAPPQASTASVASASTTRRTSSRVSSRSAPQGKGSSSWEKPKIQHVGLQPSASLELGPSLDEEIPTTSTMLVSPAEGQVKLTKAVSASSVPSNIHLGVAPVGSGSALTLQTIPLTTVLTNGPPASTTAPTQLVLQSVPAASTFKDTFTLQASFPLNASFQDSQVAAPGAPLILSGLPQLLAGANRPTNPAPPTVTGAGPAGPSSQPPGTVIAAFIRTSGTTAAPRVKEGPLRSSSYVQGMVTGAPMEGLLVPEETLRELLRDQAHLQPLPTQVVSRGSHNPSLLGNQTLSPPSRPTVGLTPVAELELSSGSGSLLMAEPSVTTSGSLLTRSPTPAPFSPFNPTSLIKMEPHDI

For the sequence TACGAA, the binding signal with FEV is 1.29 fold enrichment (6-mer frequency, TF over GST control); with ETV5, 1.21 fold enrichment (6-mer frequency, TF over GST control); with HSF1 it was 1.38 fold enrichment (6-mer frequency, TF over GST control); with SPIC, 1.11 fold enrichment (6-mer frequency, TF over GST control); in the assay with ELF4, 1.31 fold enrichment (6-mer frequency, TF over GST control); with ELK4, 1.23 fold enrichment (6-mer frequency, TF over GST control). Further, the binding signal with ETV2 is 1.16 fold enrichment (6-mer frequency, TF over GST control); with ELF3 it was 1.25 fold enrichment (6-mer frequency, TF over GST control); with CRX, 1.32 fold enrichment (6-mer frequency, TF over GST control); in the assay with ETV1, 1.24 fold enrichment (6-mer frequency, TF over GST control); with ERF, 1.28 fold enrichment (6-mer frequency, TF over GST control); in the assay with ETV3L it was 1.27 fold enrichment (6-mer frequency, TF over GST control). In addition, the binding signal with ETS2 is 1.18 fold enrichment (6-mer frequency, TF over GST control); with SPDEF, 1.18 fold enrichment (6-mer frequency, TF over GST control); with ETV7, 1.31 fold enrichment (6-mer frequency, TF over GST control); with ELF5 it was 1.2 fold enrichment (6-mer frequency, TF over GST control); with ETV3, 1.19 fold enrichment (6-mer frequency, TF over GST control); in the assay with ETV6 it was 1.18 fold enrichment (6-mer frequency, TF over GST control).
